Bioassay records from PubChem BioAssay.
Shown is part of a subset that was picked to be rich in hits.
YB-1 expr inh: inhibitors of YB-1 gene expression, primary screen, cell-based, fluorescence; delta delta Cp (YB-1 minus CDIP) (no concentration beside the values); U2OS, qRT-PCR YB-1 vs CDIP delta delta Cp, 16 h; active compounds read high; zero = DMSO, each unit about twofold; 30,000 compounds, 0.37% hits;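 active = delta delta Cp rounded down to an integer at or above 3, about 3 SD of DMSO wells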;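 note: higher means less YB-1 transcript or more CDIP transcript relative to DMSO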
NOMO-1 viab: NOMO-1 AML cell viability reduction, primary screen, STK33 inhibitor project, CellTiter-Glo luminescence. NOMO-1 AML viability, 72 h. inhibition, % (no concentration beside the values). 37,000 compounds, 7.5% hits. AID 2330, 2010; in the data active = inhibition above about 80%; inconclusive = no clear call, values can overlap the other calls
MITF inhib: inhibitors of MITF, primary screen, MITF inhibitor project, cell-based, luminescence. TRPM1 promoter luciferase, 24 h. inhibition, % (no concentration beside the values). 37,000 compounds, 0.28% hits. AID 2240, 2010; in the data active = inhibition above about 85%; inconclusive = no clear call, values can overlap the other calls; inactive = below about 68%;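 note: human melanocyte line stably carrying TRPM1 promoter luciferase reporter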
ROS inducer: ROS inducers in U2OS cancer cells, primary screen, cell-based, H2DCF-DA fluorescence; ROS induction (% of piperlongumine), % at 10 µM; 46,000 compounds, 2% hits; U2OS ROS induction; in the data active = ROS induction above about 79%, passing the limit was not always enough; inconclusive = no clear call, values can overlap the other calls;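 note: 0% = DMSO vehicle median and 100% = reference compound median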
PD-1 reverse act: activators reversing PD-1 mediated T-cell inhibition, primary screen, luminescence, primary human CD4 T cells, PD-L1 beads; activation, % (concentration not given with the values); CellTiter-Glo 96 h; 29,000 tested, under 10 active; call rule not given here;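 note: 0% = median vehicle wells and 100% = positive control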
An asterisk follows results filed as active; ? = inconclusive; . = no result shown.

SMILES	YB-1 expr inh	NOMO-1 viab	MITF inhib	ROS inducer	PD-1 reverse act
CC(C)(C)c1ccc(NC(=O)c2ccc(N3C(=O)CSCC3=O)cc2)cc1	.	.	.	150*	.
C[C@@H]1CN([C@H](C)CO)C(=O)c2cc(NC(=O)Nc3ccc(C(F)(F)F)cc3)ccc2O[C@H]1CN(C)C(=O)Nc1cccc2ccccc12	-0.26	117*	5	41	.
COc1ccc(C(C)C)cc1S(=O)(=O)n1nnc2ccccc21	.	-2	-6	-16	0
C[C@H](CO)N1C[C@H](C)[C@@H](CN(C)Cc2ccc(C(=O)Nc3ccccc3N)cc2)Oc2ccc(NC(=O)Cc3ccccc3)cc2C1=O	-0.15	4	-18	1	-1
O=C(CN1C(=O)C2C3C=CC(C3)C2C1=O)Nc1nnc(C(F)(F)F)s1 (configuration not stated)	.	.	.	-3	.
O=C(NCCC(c1ccccc1)c1ccccc1)c1cc2ccccc2c(=O)o1	-0.48	27	2	154*	0
Cc1cc(C(F)(F)F)nc2sc(C(=O)Nc3ccc(C(N)=O)cc3)c(N)c12	.	.	.	34	.
CCN1C(=O)c2ccccc2Sc2ccc(C(=O)NCc3ccccc3)cc21	.	.	.	26	.
C[C@@H]1CN([C@@H](C)CO)C(=O)c2cccc(NC(=O)c3ccc(-c4nccs4)cc3)c2O[C@@H]1CN(C)Cc1ccc(C(F)(F)F)cc1	-0.13	88*	37	67	-6
Cc1ccc(S(=O)(=O)N(C)C[C@H]2Oc3ccc(NC(=O)Nc4c(C)noc4C)cc3CC(=O)N([C@@H](C)CO)C[C@H]2C)cc1	9.8*	37	8	-11	-2
COc1cc(NC(=O)COc2cccc(C)c2C)ccc1-c1cc2ccccc2oc1=O	.	131*	7	31	-1
N#CCSc1nc2c(sc3ccccc32)c(=O)n1C1CCCCC1	.	.	.	157*	.
COc1ccc(NC(=O)Nc2cccc3c2O[C@@H](CN(C)Cc2ccccc2)[C@H](C)CN([C@H](C)CO)C3=O)cc1	-0.23	117*	62	9	-8
C[C@@H]1CN([C@H](C)CO)C(=O)c2cc(NC(=O)Nc3ccc(C(F)(F)F)cc3)ccc2O[C@@H]1CN(C)Cc1ccc(Cl)c(Cl)c1	0.33	114*	25	10	-2
CCOC(=O)c1sc2sc(C(=O)OCC)c(-c3ccc(Cl)cc3)c2c1N	0.083	68	-2	93*	-1
Cc1ccc(S(=O)(=O)Nc2ccc3c(c2)C(=O)N([C@H](C)CO)C[C@H](C)[C@H](CN(C)Cc2ccc(-c4ccccc4)cc2)O3)cc1	0.0034	47	22	13	3
CSc1ccc(C(Nc2ccccn2)c2cc(Cl)c3cccnc3c2O)cc1 (configuration not stated)	.	112*	60	?	-9
C[C@@H]1CCCCO[C@@H](CN(C)C(=O)Nc2ccccc2)[C@@H](C)CN([C@H](C)CO)C(=O)c2cc(NC(=O)CCC(F)(F)F)ccc2O1	-0.41	22	-9	95*	0
C[C@@H]1CN([C@H](C)CO)C(=O)c2cc(NC(=O)Nc3ccc(C(F)(F)F)cc3)ccc2O[C@H]1CN(C)Cc1ccccc1	1.5	76	-13	0	-5
C[C@@H]1CN([C@H](C)CO)C(=O)c2cc(NS(=O)(=O)c3ccccc3)ccc2O[C@H]1CN(C)Cc1ccc(-c2ccccc2)cc1	-0.17	107*	10	68	-1
COc1ccc(NC(=O)c2ccco2)cc1NC(=O)CSc1ccc(Cl)cc1	.	15	-36	14	0
CCOC(=O)CN1C(=O)S/C(=C/c2ccc3c(c2)n(C)c(=O)n3C)C1=O	.	.	.	0	.
C[C@H]1CN([C@@H](C)CO)C(=O)c2cccc(NC(=O)Nc3ccc(C(F)(F)F)cc3)c2O[C@@H]1CN(C)C(=O)Nc1cccc2ccccc12	-0.1	102*	39	9	.
C[C@H]1CN([C@@H](C)CO)C(=O)c2cccc(NC(=O)CCCCCC(=O)Nc3ccccc3N)c2O[C@@H]1CN(C)S(=O)(=O)c1ccc(Cl)cc1	-0.0044	103*	-3	8	1
CCOC(=O)c1ccc(NC(=O)Cn2c(=O)oc3ccccc32)cc1	.	-5	3	-21	1
SMILES	YB-1 expr inh	NOMO-1 viab	MITF inhib	ROS inducer	PD-1 reverse act
C[C@@H]1CN([C@@H](C)CO)C(=O)c2cccc(N(C)C)c2O[C@H]1CN(C)Cc1ccncc1	-0.45	-4	-18	72	1
C[C@H]1CN([C@@H](C)CO)C(=O)Cc2cc(NC(=O)CCCCCC(=O)Nc3ccccc3N)ccc2O[C@@H]1CN(C)Cc1ccc(C(F)(F)F)cc1	-0.77	106*	15	-8	1
C[C@@H]1CN([C@H](C)CO)C(=O)c2cc(NC(=O)Nc3ccc4c(c3)OCO4)ccc2O[C@H]1CN(C)C(=O)Nc1ccc(C(F)(F)F)cc1	0.12	23	28	0	0
O=C(CC(C(=O)O)n1ccnc1)c1ccc(C2CCCCC2)cc1 (configuration not stated)	.	.	.	12	.
O=C(CC(C(=O)N1CCc2ccccc21)C(=O)N1CCc2ccccc21)c1ccccc1	0.022	30	11	15	0
COc1ccc(CC(=O)Nc2cccc(-c3nc4cc5ccccc5cc4[nH]3)c2)cc1	0.071	135*	-3	35	0
Cc1c(-c2ccccc2)nc2sc3c(c2c1N)CCCC3	.	.	.	92*	.
C[C@H](CO)N1C[C@H](C)[C@@H](CN(C)CC2CCCCC2)Oc2c(NC(=O)c3nc4ccccc4s3)cccc2C1=O	-0.11	108*	48	15	-7
COc1ccc(CC(=O)Nc2ccc(S(N)(=O)=O)cc2)cc1OC	.	11	2	.	.
O=C1O[C@@H](c2ccccc2)[C@@H](c2ccccc2)N2[C@@H](c3ccccc3OCCO)[C@]3(C(=O)Nc4ccc(C#CC5(O)CCCCCC5)cc43)[C@@H](C(=O)NC[C@H](O)c3ccccc3)[C@H]12	-0.42	.	.	60	.
CS(=O)(=O)N(CC(=O)Nc1ccc(F)c(Cl)c1)Cc1ccccc1	.	18	-2	.	-2
COc1ccc(NC(=O)c2ccn[nH]2)cc1	.	.	.	-7	.
COC(=O)c1cccc(NC(=O)COc2cc(C)ccc2C)c1	.	20	16	52	1
C[C@H](CO)N1C[C@H](C)[C@H](CN(C)Cc2ccc(Oc3ccccc3)cc2)Oc2c(NC(=O)c3nc4ccccc4s3)cccc2C1=O	0.25	43	11	48	2
NC(=O)NC1C(=O)c2ccccc2OC1c1ccccc1 (configuration not stated)	-0.082	114*	12	1	-5
